Screens: PubChem, National Center for Advancing Translational Sciences (NCATS)
Hits are enriched below; roughly 21% of the tested compounds scored in any of these assays.
VP16 counter – VP16 counterscreen qHTS for inhibitors of ROR gamma transcriptional activity; Drosophila S2 Gal4-VP16 UAS-luciferase, luminescence, 20 h; AID 2546, 2010; Potency, µM (series often up to 53.6 µM), for the others: at the top dose activity, negative = inhibition, usual class: inhibitors; 310,000 compounds, 3.5% hits;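 note: Gal4-VP16 expression switched on by copper sulfate through the metallothionein promoter; potency is the fitted concentration of half-maximal effect; nearly all actives have a fitted effect of over 50% in size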
RORgamma inh – qHTS for inhibitors of ROR gamma transcriptional activity; Nuclear receptor ROR-gamma (Mus musculus), P51450; Potency, µM (series often up to 53.6 µM), for the others: at the top dose activity change, negative = inhibition, hits mostly inhibitors; 310,000 compounds, 5.4% hits; AID 2551, 2010; Drosophila S2 Gal4-RORgamma UAS-luciferase reporter, 20 h; note: potency is the fitted concentration of half-maximal effect; nearly all actives have a fitted effect of over 60% in size
Target sequence (P51450 whole entry, looked up, the tested form may be a part): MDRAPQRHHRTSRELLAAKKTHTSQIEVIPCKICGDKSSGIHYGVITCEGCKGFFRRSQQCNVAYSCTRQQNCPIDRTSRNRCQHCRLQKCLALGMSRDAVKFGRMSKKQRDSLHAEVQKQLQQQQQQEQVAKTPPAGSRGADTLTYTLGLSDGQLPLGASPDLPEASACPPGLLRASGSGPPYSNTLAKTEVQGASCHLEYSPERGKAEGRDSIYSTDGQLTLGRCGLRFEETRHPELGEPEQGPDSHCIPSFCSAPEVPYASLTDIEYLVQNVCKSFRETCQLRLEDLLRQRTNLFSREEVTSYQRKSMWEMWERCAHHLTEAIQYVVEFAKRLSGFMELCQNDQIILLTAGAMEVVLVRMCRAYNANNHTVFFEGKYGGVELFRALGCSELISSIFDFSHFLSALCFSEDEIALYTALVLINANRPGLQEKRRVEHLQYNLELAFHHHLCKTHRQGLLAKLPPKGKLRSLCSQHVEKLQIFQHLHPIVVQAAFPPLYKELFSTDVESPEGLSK
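Schneider cells (Drosophila), stable Gal4 DBD–ROR gamma + UAS-luc; 1 hr cmpd preincubation; Cu2+ induction 700 uM final; 20 hr ambient; luminescence.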
IL-1B inflam inh – qHTS for Inhibitors of Inflammasome Signaling: IL-1-beta AlphaLISA Primary Screen | THP-1 LPS/ATP IL-1B secretion, AlphaLISA, 16 h; stronger effect = lower value | activity change, % at 57.5 µM | 360,000 compounds, 4.7% hits | AID 743279, 2014; in the data active = activity change below about -50%; inconclusive = mostly about -30% to -49%
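THP-1 cells pretreated 1 hr with compounds (up to 57.5 uM final), then stimulated with LPS (250 ng/mL final) plus ATP (1.25 mM final); secreted IL-1B measured by AlphaLISA after 16 hr, decreased signal indicating inhibition.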
TDP1 cell noCPT – qHTS for Inhibitors of human tyrosyl-DNA phosphodiesterase 1 (TDP1): qHTS in cells in absence of CPT; DT40 Tdp1-/- hTDP1 cells, no CPT, ATP luminescence, 48 h; Potency, µM (highest dose often 46.2 µM), for inactives: at the top dose activity change, negative = growth inhibition, most hits filed as inhibitors; 420,000 compounds, 15% hits; note: potency is the fitted concentration of half-maximal effect; nearly all actives have a fitted effect of over 55% in size
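Growth kinetics read by CellTiter-Glo luminescence after ≥48 hr at 37 °C. Cells: DT40 Tdp1-/- stably carrying human TDP1, 400 per well, compound exposure in the absence of CPT (DMSO vehicle).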
TDP1 cell CPT – qHTS for Inhibitors of human tyrosyl-DNA phosphodiesterase 1 (TDP1): qHTS in cells in presence of CPT; chicken DT40 Tdp1-/-;hTDP1 cells + 20 nM CPT, ATP luminescence, 48 h; 420,000 compounds, 12% hits; Potency, µM (top dose mostly 46.2 µM), for inactives: top-dose activity change, negative = growth inhibition, most hits filed as inhibitors; note: potency is the fitted concentration of half-maximal effect; nearly all actives have a fitted effect of over 55% in size
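Chicken DT40 Tdp1-/- cells complemented with human TDP1, 400 cells/well, exposed to compounds plus 20 nM camptothecin for at least 48 h at 37 C; viability read as ATP content by CellTiter-Glo luminescence.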
ELG1 repair inh – qHTS screen for small molecules that inhibit ELG1-dependent DNA repair in human embryonic kidney (HEK293T) cells expressing luciferase-tagged ELG1; Potency, µM (doses to about 46.1 µM), inactives show at the highest dose activity change, negative = inhibition, usual class: inhibitors; AID 504467, 2011; 330,000 compounds, 2.3% hits; HEK293T ELG1-luciferase reporter, luminescence, 16 h; DNA damage induced by 5-fluorouridine; note: potency is the fitted concentration of half-maximal effect; nearly all actives have a fitted effect of over 55% in size
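Quantitative HTS, concentration-response format. 2,000 cells/well co-treated with 5-fluorouridine and compound, 16 hr in 5% CO2 at 37 °C; ONE-Glo luminescence read after 30 min.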
The depositor's hits bear a star; ? = inconclusive; . = no result shown; ! = a repeat was not active; [ ] = remark or other dose. Unless noted, calls come from the whole dose curve; as a rule, active = well fitted curve in the direction sought with a large enough effect; inconclusive = small, poorly fitted or top-dose-only effect, or another doubt; inactive = no such curve, though single readings can be large; an effect the other way counts as inactive or inconclusive. % is set by controls: 0 for no effect and ±100 for the full control effect.

SMILES	VP16 counter	RORgamma inh	IL-1B inflam inh	TDP1 cell noCPT	TDP1 cell CPT	ELG1 repair inh
Cc1ccc(N(CC(=O)NCc2ccccc2)C(=O)c2csnn2)cc1	1%	31%	0	?	2%	?
Cc1ccc(C)c(-c2nnc(NC(=O)c3ccc([N+](=O)[O-])o3)o2)c1	.	.	-10	15µM*	15µM*	?
COC(=O)CC(=O)O[C@H]1C=C[C@@H](NC(=O)OC(C)(C)C)C1	.	.	30	-18%	8%	.
CCC1CCCCN1CCCNC(=O)c1cc2c(Cl)nc3ccc(C)cc3c2s1 (configuration not stated)	.	.	.	4.6µM*	5.2µM*	.
CC(C)c1nc(SCC(=O)Nc2ccc(N3CCOCC3)cc2)c2ccccc2n1	-1%	-44%	0	?	15µM*	?
COC(=O)c1cc(=O)n(Cc2ccco2)c(=Nc2ccc(F)c(Cl)c2)s1	?	?	-105*	13µM*	16µM*	?
CC(C)CNC(=S)N1CCC(C(=O)c2ccc(Cl)cc2)CC1	.	.	-21	?	10µM*	.
CC1CCc2nc(NC(=O)C3CC3)sc2C1 (configuration not stated)	19%	31%	15	-20%	-12%	?
CCOc1ccc(OCC)c(NC(=O)C2CCCN2S(=O)(=O)c2cccc3cccnc23)c1 (configuration not stated)	1%	?	34	18µM*	15µM*	?
COCc1cc(CN2CCN(CCc3ccccc3)C(CCO)C2)ccc1OC (configuration not stated)	-3%	1%	2	?	1%	-10%
Cc1ccsc1/C=N/N1CCN(Cc2ccccc2)CC1	12%	?	-16	-23%	0%	?
O=C1CCCCC1Sc1nnc(-c2ccc3c(c2)OCO3)o1 (configuration not stated)	0.89µM*	0.56µM*	1	-15%	-23%	?
C=CCC[C@H](Cc1ccc(F)cc1)C(=O)OC[C@H](C)NC(=O)[C@H](CC=C)CC(=O)NCCO	.	.	-11	?	?	6%
COC(=O)CC1c2ccccc2C=C(C2CC2)N1C(=O)OC (configuration not stated)	-6%	2%	.	.	.	.
CC(=O)c1ccc(NC(=O)CN(C)S(=O)(=O)c2cnc[nH]2)cc1	.	.	.	1%	-3%	.
CCn1c(SCC(=O)NC2CCCCC2)nnc1-c1cccs1	-3%	-3%	0	-16%	1%	3%
Cc1cc(C)c[n+](-c2[nH]c(=O)sc2/C=N/NC([S-])=Nc2ccccc2)c1	-8%	8%	19	8%	9%	16%
NC(Cc1ccc(F)cc1)c1csc(Nc2cc(Oc3ccccc3)ncn2)n1 (configuration not stated)	.	.	-75*	?	?	.
O=C(NCCN1CCC(n2c(=O)[nH]c3ccccc32)CC1)c1ccc(Cl)c(Cl)c1	.	.	.	18µM*	?	.
C#CCCCO/N=C1/C[C@@H](O)[C@@H](O)[C@@H]2[C@@H]3C(=O)N(Cc4ccccc4)C(=O)[C@H]3CC[C@@H]12	-3%[10 µM]	-9%[10 µM]	.	.	.	.
CC(C)NC(=O)CSc1nnc(-c2ccc3ncccc3c2)n1C	-5%	-5%	-12	-12%	-2%	-2%
COc1ccccc1N1CCN(c2nc3ccccc3n3cnnc23)CC1	.	.	.	21µM*	?	.
COc1cc(/C=C2/SC(=O)NC2=O)ccc1OC(=O)c1ccco1	-6%	36%	-22	16µM*	16µM*	-2%
Cc1cc(C(=O)N/N=C/c2ccc(OCc3ccccc3)cc2)c(C)o1	-16%	?	-22	16µM*	?	4%
CC(=O)NC1C(c2nc3ccccc3s2)=C(c2ccccc2)C(=O)N1c1ccc(C)cc1 (configuration not stated)	13%	26%	3	?	?	?
SMILES	VP16 counter	RORgamma inh	IL-1B inflam inh	TDP1 cell noCPT	TDP1 cell CPT	ELG1 repair inh
CC(=O)NC(c1ccccc1)c1nc(-c2ccc3ccccc3c2)cs1 (configuration not stated)	.	.	-21	?	16µM*	.
O=C(Nc1cccc([N+](=O)[O-])c1)C12CC3CC(C1)CC(n1cnc([N+](=O)[O-])n1)(C3)C2	-9%	15%	-21	?	26µM*	-15%
O=S1(=O)CC(N2CCN(CC3CC3)CC2)CN1Cc1cn(Cc2ccccc2C(F)(F)F)nn1 (configuration not stated)	.	.	8	-12%	-3%	.
CC(CCc1ccccc1)NC(=O)COC(=O)c1cc(NS(=O)(=O)c2ccc(Cl)c([N+](=O)[O-])c2)ccc1O (configuration not stated)	?	?	-98*	?	?	8%
COc1ccc(OCCSc2nnc(C)n2-c2ccccc2)cc1	-15%	39%	-9	26µM*	29µM*	-13%
COc1ccc(-c2coc3c(O)c(OC)ccc3c2=O)cc1	?	?	.	?	-22%	.
CN1CCN(c2ccc([N+](=O)[O-])cc2C(=O)N2CCOCC2)CC1	-9%	-4%	14	3%	8%	-13%
COc1ccc(C2CC(c3ccc(Cl)cc3)=NN2c2ccc(S(N)(=O)=O)cc2)cc1 (configuration not stated)	.	.	-18	?	?	0%
FC(F)(F)c1cccc(NC(=S)Nc2cccc(NC(=S)Nc3cccc(C(F)(F)F)c3)n2)c1	?	5µM*	-86*	21µM*	29µM*	?
COc1ccc(-n2nnc(-c3nc(-c4ccc5c(c4)OCO5)no3)c2C)cc1Cl	.	.	.	-3%	-3%	.
Cc1ccccc1-c1nc(CS(=O)(=O)CC(=O)Nc2cc(F)ccc2F)c(C)o1	4%	-27%	17	21µM*	?	-27%
CCO[C@H]1OC(C(=O)NCc2nc3ccccc3[nH]2)=C[C@@H](c2ccc(Br)cc2)[C@@H]1CCCO	.	.	-16	?	?	.
CCOC(=O)N1CCN(CCCc2ccccc2)CC1	3%	4%	-8	2%	6%	16%
CCC1=C(c2ccc(C)cc2)S(=O)(=O)N=C1N1CCC(C(=O)NCCc2ccc(Cl)cc2)CC1	.	.	.	10µM*	13µM*	.
O=C(Cn1cnc2c(nnn2Cc2ccccc2F)c1=O)N1CCN(c2ccccc2)CC1	3%	?	-14	?	?	?
CC1CCN(C(=O)c2ccc(CSc3nc4ccncc4n3Cc3ccc(F)cc3)cc2)CC1	-9%	36%	-7	?	23µM*	?
CN(C(=O)COC(=O)c1c2c(nc3ccccc13)CCCC2)c1c(N)n(Cc2ccccc2)c(=O)[nH]c1=O	.	.	-54*	-16%	-5%	0%
COc1cc(CN2CCc3nnc(C(NS(C)(=O)=O)C(C)C)n3CC2)ccc1F (configuration not stated)	.	.	.	-7%	13%	.
CC(=O)c1ccccc1-c1ccc2c(c1)CC(CNC(=O)C[C@@H]1C[C@@H](C)NC(=S)N1)O2 (some centres not stated)	.	.	.	-7%	-8%[9.04 µM]	.
COc1ccc(C2C(C(=O)Nc3ccccc3)=C(C)Nc3nc(-c4ccccc4)nn32)c(OC)c1 (configuration not stated)	.	.	.	?	16µM*	.
